Hits are enriched below; roughly 2.5% of the tested compounds scored in any of these assays.
ASK1 primary: ASK1 kinase inhibitors, primary screen, biochemical, AlphaScreen. AlphaScreen MKK6 phosphorylation by ASK1, luminescence. inhibition, % at 7.44 µM. 0.99% of 22,000 active. AID 1159602, 2016; in the data active = inhibition above about 35%;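 also: 0% = median of compound wells and 100% = no enzyme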
ULK1 inh: ULK1 kinase inhibitors, primary screen, biochemical, AlphaScreen. Serine/threonine-protein kinase ULK1 (Homo sapiens), O75385. AlphaScreen Atg13 phosphorylation by ULK1, luminescence. inhibition, % at 5.96 µM. 1.9% of 30,000 active. AID 1259251, 2017; in the data active = inhibition above about 43%;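 also: 0% = median of compound wells and 100% = no enzyme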
Target sequence (O75385 whole entry, looked up): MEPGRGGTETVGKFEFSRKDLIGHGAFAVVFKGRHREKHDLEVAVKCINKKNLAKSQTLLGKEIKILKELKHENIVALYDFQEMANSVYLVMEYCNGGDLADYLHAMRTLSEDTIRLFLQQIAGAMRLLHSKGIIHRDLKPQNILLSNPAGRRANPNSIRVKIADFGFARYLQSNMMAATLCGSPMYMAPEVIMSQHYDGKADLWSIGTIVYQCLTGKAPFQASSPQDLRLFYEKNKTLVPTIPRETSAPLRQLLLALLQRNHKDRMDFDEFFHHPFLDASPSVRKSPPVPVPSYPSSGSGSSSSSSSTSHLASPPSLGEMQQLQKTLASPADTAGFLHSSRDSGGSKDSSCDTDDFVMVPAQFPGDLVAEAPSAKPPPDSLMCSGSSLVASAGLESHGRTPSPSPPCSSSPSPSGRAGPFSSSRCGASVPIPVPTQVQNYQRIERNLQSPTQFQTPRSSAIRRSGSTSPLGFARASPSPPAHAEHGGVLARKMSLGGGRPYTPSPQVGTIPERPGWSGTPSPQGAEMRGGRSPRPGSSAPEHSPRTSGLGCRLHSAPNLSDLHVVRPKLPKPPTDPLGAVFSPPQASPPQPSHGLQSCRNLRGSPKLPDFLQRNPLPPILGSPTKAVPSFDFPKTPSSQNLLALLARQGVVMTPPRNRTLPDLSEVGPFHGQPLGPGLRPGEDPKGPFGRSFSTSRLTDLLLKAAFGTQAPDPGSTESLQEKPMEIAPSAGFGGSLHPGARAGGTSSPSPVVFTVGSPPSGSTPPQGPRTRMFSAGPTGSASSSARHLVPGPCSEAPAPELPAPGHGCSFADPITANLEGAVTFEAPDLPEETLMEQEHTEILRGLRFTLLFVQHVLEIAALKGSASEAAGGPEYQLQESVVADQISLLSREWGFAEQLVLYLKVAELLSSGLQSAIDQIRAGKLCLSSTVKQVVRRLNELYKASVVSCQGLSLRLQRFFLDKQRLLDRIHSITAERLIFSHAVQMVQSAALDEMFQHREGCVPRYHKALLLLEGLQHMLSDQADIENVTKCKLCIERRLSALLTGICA
AlphaScreen intf: AlphaScreen signal interference by compounds, dose response, artefact control for ASK1 inhibitor project, biochemical, TruHits beads; shares compounds with ASK1 primary; signal interference counterscreen; IC50, µM; 20% of 220 active; AID 1159604, 2016;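 active = IC50 of 10 µM or lower in the counterscreen; inactive = IC50 above 10 µM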;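 also: loss of AlphaScreen light from TruHits beads alone with no ASK1 enzyme present; potency of signal reduction so a low IC50 flags an assay artifact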
Starred values were filed as active, the others as inactive.

Results for Cc1nn(C)c(C)c1-c1ccc(C(=O)NCCN2CCOCC2)s1 ?
ASK1 primary: 3.0; ULK1 inh: 7.2

What do the screens show for `N#C/C(=C/Nc1cccc2ccccc12)c1nc2ccccc2o1`?
ULK1 inh: 1.7

What do the screens show for `COc1ccc(CCNc2nc(NC3CCN(Cc4ccccc4)CC3)nc3c2ncn3Cc2ccc(C(F)(F)F)cc2)cc1`?
ASK1 primary: 23.0; ULK1 inh: -5.2

What do the screens show for `CCN(CC)C(=O)C1CCCN(c2nc(Nc3ccc(N4CCOCC4)cc3)c3ncn(Cc4ccc(C(F)(F)F)cc4)c3n2)C1` (stereo unspecified)?
ASK1 primary: 56.0*; ULK1 inh: -17.4; AlphaScreen intf: >20.1

How did COc1ccc(-c2cnc(NCc3cnc(C)cn3)nc2)cc1 do in these assays?
ULK1 inh: 2.7

What do the screens show for `O=C(CCc1ccccc1)Nc1nnc2n1CCCS2`?
ULK1 inh: 2.2

What do the screens show for `Nc1nc(NCc2ccc3c(c2)OCO3)nc2c1ncn2-c1ccsc1`?
ASK1 primary: -12.8; ULK1 inh: 1.3

Results for Cc1cccc(Nc2ccc3c(cnn3-c3cccc(C(=O)NCCN4CCN(CC5CC5)CC4)c3)c2)c1Cl ?
ASK1 primary: 35.8*; ULK1 inh: -35.0; AlphaScreen intf: >19.2

Results for O=C(Nc1ccc(Oc2ccccc2)cc1)c1cnc(NCCCN2CCCC2=O)s1 ?
ASK1 primary: 3.9; ULK1 inh: -19.9

How did NC(=O)c1cncc(-c2cccs2)c1 do in these assays?
ASK1 primary: 1.8; ULK1 inh: -4.3

Results for COc1cc2nc(NCc3ccc4c(c3)OCO4)nc(Nc3ccc(N4CCOCC4)cc3)c2cc1OC ?
ASK1 primary: 51.0*; ULK1 inh: 0.0; AlphaScreen intf: 6.26*

Results for CN(C)c1cccc(Nc2cc(Nc3ccccc3)ncn2)c1 ?
ASK1 primary: 36.8*; ULK1 inh: -1.3; AlphaScreen intf: >22.2

How did Cc1cc(N(C)C)nc(N2CCN(C(=O)Nc3cccc(Cl)c3)CC2)n1 do in these assays?
ULK1 inh: 2.0

What do the screens show for `Oc1ccc(CCNc2nc(Nc3ccc(C(F)(F)F)cc3)nc3c2ncn3Cc2ccc(C(F)(F)F)cc2)cc1`?
ASK1 primary: 0.8; ULK1 inh: -42.4

Results for FC(F)(F)c1ccc(Cn2cnc3c(Nc4ccc(N5CCOCC5)cc4)nc(N4CCN(Cc5ccc6c(c5)OCO6)CC4)nc32)cc1 ?
ASK1 primary: 48.2*; ULK1 inh: -15.8; AlphaScreen intf: >20.1

What do the screens show for `CC(C)n1cnc2c(Nc3ccc4c(c3)OCO4)nc(Nc3ccc(N4CCOCC4)cc3)nc21`?
ASK1 primary: 36.1*; ULK1 inh: 11.9; AlphaScreen intf: >20

Results for O=C(O)c1ccc(OCCN2CCCCC2)cc1 ?
ULK1 inh: -7.2

What do the screens show for `Cc1nn(C)c(C)c1-c1cc(NCc2cccnc2)nc(N)n1`?
ASK1 primary: -2.3; ULK1 inh: 24.0

How did c1ccc(Nc2cc(-c3ccnc(Nc4ccc(N5CCOCC5)cc4)c3)nn2-c2ccccc2)cc1 do in these assays?
ASK1 primary: 40.8*; ULK1 inh: -14.2; AlphaScreen intf: >19.2

What do the screens show for `O=C(Nc1ccc(-c2ncnc3[nH]ccc23)cc1)C1COc2ccccc2O1` (stereo unspecified)?
ASK1 primary: 38.0*; ULK1 inh: 40.6; AlphaScreen intf: >19.2

How did CC(C)(NC(=O)c1ccc(F)cc1Cl)c1ccncc1 do in these assays?
ULK1 inh: 8.0

Results for CCN(CC)C(=O)C1CCCN(c2cccc(C(=O)NCCN3CCOCC3)n2)C1 (stereo unspecified) ?
ASK1 primary: -10.2; ULK1 inh: 0.9

What do the screens show for `FC(F)(F)c1ccc(Nc2nccc(Nc3ccc4c(c3)OCO4)n2)cc1`?
ASK1 primary: 12.8; ULK1 inh: -22.2

What do the screens show for `CCCNc1nc(OC)nc(-c2ccccc2)n1`?
ASK1 primary: 2.3; ULK1 inh: -32.2

Results for Cc1ccc(-c2ncn(-c3ccc(Nc4nccc(-c5cncc6ccccc56)n4)cc3)n2)cn1 ?
ASK1 primary: 37.7*; ULK1 inh: 3.7; AlphaScreen intf: >19.2

What do the screens show for `CC(C)n1cnc2c(NCc3cccc(C(F)(F)F)c3)nc(N3CCN(Cc4ccc5c(c4)OCO5)CC3)nc21`?
ASK1 primary: 37.0*; ULK1 inh: -15.9; AlphaScreen intf: >20

How did COc1cc(Nc2nc(NCCN(C(C)C)C(C)C)c3[nH]cnc3n2)cc(OC)c1OC do in these assays?
ASK1 primary: 4.6; ULK1 inh: 9.8

What do the screens show for `NC(Cc1ccccc1)c1nc2ccc(-c3cccc4ncccc34)cc2[nH]1` (stereo unspecified)?
ASK1 primary: -17.3; ULK1 inh: -19.9

What do the screens show for `COc1cc2nc(Nc3ccc(-n4ccnc4)cc3)nc(Nc3ccc4c(c3)OCO4)c2cc1OC`?
ASK1 primary: 49.0*; ULK1 inh: -161.9; AlphaScreen intf: >20

Results for c1ccc(OCCNc2cc(Nc3nccc4ccccc34)ncn2)cc1 ?
ASK1 primary: -3.4; ULK1 inh: -23.7

Results for FC(F)(F)c1ccc(Cn2cnc3c(Nc4ccc(N5CCOCC5)cc4)nc(Nc4ccccc4)nc32)cc1 ?
ASK1 primary: 23.3; ULK1 inh: -16.2

What do the screens show for `CNC(=O)c1ccccc1Nc1cc(NC(=O)C(C)(C)c2ccccc2)ncc1C(F)(F)F`?
ASK1 primary: 1.4; ULK1 inh: -17.2

What do the screens show for `COc1ccc(-c2ncc(C(=O)NCc3cccnc3)s2)cn1`?
ASK1 primary: -7.0; ULK1 inh: 6.8

What do the screens show for `COc1ccc(Cl)cc1N(CC(=O)NCc1cccnc1)S(C)(=O)=O`?
ULK1 inh: 9.5

How did CC(=O)c1cccc(-c2ncc(C)c(NCCO)n2)c1 do in these assays?
ASK1 primary: -4.7; ULK1 inh: 15.0

Results for O=C(O)C(CCBr)(c1ccccc1)c1ccccc1 ?
ULK1 inh: 2.5

What do the screens show for `Cc1ccc(-c2ncn(-c3ccc(Nc4nccc(-c5ccc(Cl)nc5)n4)cc3)n2)cn1`?
ASK1 primary: 28.0; ULK1 inh: -22.2

How did FC(F)(F)c1ccc(Cn2cnc3c(Nc4ccc(N5CCOCC5)cc4)nc(Nc4ccc(N5CCOCC5)cc4)nc32)cc1 do in these assays?
ASK1 primary: 21.6; ULK1 inh: 0.5

What do the screens show for `Cc1cccc(CC(=O)Nc2cnn(-c3cccc(C(=O)N4CCOCC4)c3)c2)c1`?
ASK1 primary: 5.1; ULK1 inh: -8.8

Results for CCCNc1nc(-c2ccc(OC)cc2)ncc1C ?
ASK1 primary: -22.4; ULK1 inh: -0.5

What do the screens show for `O=C1CCCN1CCCNc1nc(Nc2ccc(-n3ccnc3)cc2)nc2c1ncn2-c1ccsc1`?
ASK1 primary: 47.2*; ULK1 inh: 25.3; AlphaScreen intf: >19.9

What do the screens show for `FC(F)(F)c1ccc(Cn2cnc3c(NC4CCN(Cc5ccccc5)CC4)nc(Nc4ccc(N5CCOCC5)cc4)nc32)cc1`?
ASK1 primary: 39.9*; ULK1 inh: 5.5; AlphaScreen intf: inactive
